Measured values taken from the supplement of paper PMC6555819.

Legend:
Test in all cases: PBM binding z-score (relative to random genomic background probes); higher = stronger binding; sequences stand for … in GC…GCGATTGACAGCGTAGAATGAAGG
[1] = test system: FXR:RXRa (NR concentration 270 nM, RXRa partner concentration 90 nM)
Method in brief: (§1)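 Random background probes are the reference for binding z-scores. These scores derive from regression-normalized fluorescence on custom Agilent 4×180K protein-binding microarrays incubated 1 h with ligand-free nuclear receptor dimers. Binding was detected with antibodies against each partner (one per run).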

[2] = test system: LXRa:RXRa (NR concentration 270 nM, RXRa partner concentration 90 nM)
Method in brief: as §1

[3] = test system: LXRa homodimer (NR concentration 270 nM)
Method in brief: as §1

[4] = test system: LXRb:RXRa (NR concentration 270 nM, RXRa partner concentration 90 nM)
Method in brief: as §1

[5] = test system: LXRb homodimer (NR concentration 270 nM)
Method in brief: as §1

[6] = test system: PPARa:RXRa (NR concentration 270 nM, RXRa partner concentration 90 nM)
Method in brief: as §1

[7] = test system: PPARg:RXRa (NR concentration 180 nM, RXRa partner concentration 90 nM)
Method in brief: as §1

[8] = test system: PPARg:RXRa 270nM:90nM, anti-RXR (NR concentration 270 nM, RXRa partner concentration 90 nM)
Method in brief: as §1

[9] = test system: PPARg:RXRa 30nM:10nM, anti-RXR (NR concentration 30 nM, RXRa partner concentration 10 nM)
Method in brief: as §1

[10] = test system: PPARg:RXRa 90nM:30nM, anti-RXR (NR concentration 90 nM, RXRa partner concentration 30 nM)
Method in brief: as §1

Sequence	PBM binding z-score [1]	PBM binding z-score [2]	PBM binding z-score [3]	PBM binding z-score [4]	PBM binding z-score [5]	PBM binding z-score [6]	PBM binding z-score [7]	PBM binding z-score [8]	PBM binding z-score [9]	PBM binding z-score [10]
AGTCAAAGTTCAGAACGAGGTAACGTAAAGCACG	4.06	3.73	1.34	1.78	0.533	3.26	4.48	4.72	1.77	4.12
CGTCCAAGGTCAGCAGGCCAGTGAAAGCGACGTG	4.9	3.41	-0.314	2.31	-0.659	4.69	2.86	3.35	0.155	1.84
GCGACTGGGGCATCAGCAGGTTACCATCACTTAA	-0.298	-0.121	-0.321	0.504	-0.992	0.811	0.679	0.547	-0.615	-0.341
TCATATAGGTAAATGCTTGGTGAAAGTCCGATCT	0.688	0.994	0.23	0.824	-0.0277	1.12	0.522	2.24	3.68	2.72
GATACACGGTCAGCTAGAGGCCAGAGTATGGAAA	-0.145	-0.145	-0.281	-0.57	-0.753	-0.296	0.351	-0.323	-0.383	-0.205
CTACCAAGGTGAACAAGGACGTTGATTACTATTC	0.78	0.235	0.0356	0.647	-0.411	0.963	0.812	0.636	0.194	0.209
CCAGACACGTGAGAAGGTAACTCAGCCTCGATTA	-0.22	-0.083	-0.348	-0.3	-0.11	-0.534	0.37	-0.804	-0.82	-0.704
CAGCCTAGGTCAGGGCCAGTATGGGAGGAACGTT	1.41	0.705	-0.724	0.176	-1.05	2.06	0.648	0.825	-0.673	0.0186
CAAACTAGGTCCCCGGAAGGTCAAAGTCCGCATG	2.38	3.13	2.88	2.9	0.475	3.7	2.01	2.86	0.494	1.63
TAGCCTAGGTCATTGGGCCAGTAGAGTACGCATC	3.86	3.33	0.509	2.17	-0.0447	3.92	3.68	3.97	0.744	2.76
ACAATGAGGTTATTAAGATCAGGGAATTGCGGTC	1.54	1.7	0.283	1.26	0.952	2.42	1.45	1.7	0.622	1.3
ATACAAAGGTGATCGTGAGGTCGTTGATACTAAC	2.64	2.6	0.941	1.91	0.00532	2.76	1.87	1.95	0.554	1.27
GATACAGGGTCAGCTAGAGGCGAGAGTATGGAAA	4.63	2.33	-0.47	2.27	-0.792	4.46	3.77	3.24	1.08	1.87
CGTCCAAGGTCAGAGAAGTCAGTGAATGCCGAGT	4.48	2.9	0.222	2.17	-0.0616	3.73	1.89	2.54	0.704	1.5
TGAATGAGATTAAAGATCAGGGAACGTGGCGTCG	-0.229	-0.065	-0.329	-0.322	-0.389	0.409	1.02	2.19	1.3	1.91
CGAACTAGGTAATTGACAGGACAGTGAATAGTAA	-0.398	-0.336	0.0257	-0.434	-0.603	0.979	1.09	0.555	0.0511	0.213
CCGACTGGGGCATAAGGTTACCATTAGCCAGCCC	0.294	0.416	-0.399	0.617	-1.38	1.85	2.02	3.12	0.689	2.57
TTACCAAGGTGAAGGACGTTGATCCCTCTGTAGA	0.74	0.584	-0.361	0.414	-0.656	1.21	0.633	1.19	0.789	1.17
CCTTGCAGGCCAGGGTCACTCAAGCATTTCGCTT	2.3	1.82	-0.569	1.99	-1.06	3.29	1.01	2.11	-0.339	1.02
AATACACGGTCACTAGGCCAGAGTAGGTACGAAT	0.614	1.45	1.32	0.203	0.449	0.827	2.67	1.74	0.885	1.15
CCAGACAGGAGAAAGGTAACTCAGTCTGGTACGC	-0.00582	-0.0922	-0.373	-0.0883	-0.51	0.347	0.817	1.46	0.169	0.958
ACTAGCAGGCCAAGTTTGGGTCCCTCAAACAAAG	-0.607	-0.657	-0.583	-0.842	-0.875	-0.286	-0.709	-0.928	-1.06	-1.05

Sequence	PBM binding z-score [1]	PBM binding z-score [2]	PBM binding z-score [3]	PBM binding z-score [4]	PBM binding z-score [5]	PBM binding z-score [6]	PBM binding z-score [7]	PBM binding z-score [8]	PBM binding z-score [9]	PBM binding z-score [10]
CCGACTGGGGCAGAAAGGTTACCATGCCATCCGG	0.204	0.517	-0.401	0.479	-1.31	2.23	1.6	2.65	0.457	1.82
CCGAGTAGGTTATGGGGCATTCATGCAACGGTGA	0.225	0.548	-0.0106	0.797	-0.214	2.26	3.65	4.6	3.02	4.44
ATCAAAAGGTCGACGAGGTGAGTATACACCGTTT	4.64	3.46	0.265	2.86	0.587	4.82	3.29	3.63	1.47	2.53
GCGACTGGGGCATCAGCAGGTGACCATAACTTAA	-0.501	-0.679	-0.385	0.223	-1.22	0.831	0.922	0.832	-0.507	-0.0151
TCTGCTAGATCAGTTGGTCAGCTAACGAGCTGCC	-2.98	-0.794	-1.07	-0.988	-0.764	-0.465	-0.552	0.389	1.24	0.547
ATATGTAGGTTAAGTGTCATTCAGGTTGGTTCGC	1.68	2.16	1.09	1.93	0.826	4.74	7.81	7.39	6.14	7.88
GCTATTAGTTGAAAGGGAAACCGAATGATTCTCG	-0.0917	-0.171	0.0809	-0.236	-0.289	0.000801	0.567	1.6	0.38	1.25
CCGACTGGGGCACAAGGTTACCATAAGCCAGCCC	0.122	1.73	-0.433	0.74	-1.16	2.2	2.92	3.16	0.724	2.49
GCTGCTAGGTCAGGTTTGTCAGCTAACGGGTACG	0.8	0.465	-0.141	0.304	-0.389	0.943	0.265	0.692	-0.284	0.389
CGTCAAAGTTAAACTAAGGTAACGTAAAGCACGC	0.945	1.15	0.57	0.346	0.169	0.868	0.628	0.688	0.0889	0.292
TTTGCTAGGTCAACGATGGTCAGCTAATCTGCTA	3.71	4.07	1.84	2.07	-0.0738	3.59	3.4	3.77	1.38	2.86
CCTTACGGGTGACTCCAGGTTATAGCATCGGAGT	0.642	5.37	0.839	1.76	-0.486	1.35	0.581	0.491	-0.12	0.123
ACAGACAGGTGAGTGAAGGTAACACAGCTGGACG	0.433	0.227	-0.295	-0.073	-0.319	0.307	1.16	0.43	0.00598	0.0299
TGGCCTAGGTCATTCAGGGGCCAGTATAGAAAGC	4.69	3.39	0.183	2.3	0.0581	3.59	2.15	2.33	0.133	1.5
TCTTGTAGATCAAAGGTTAAGAGAGCCGAAGCCT	1.58	1.77	0.0362	1.91	-0.272	4.75	8.74	8.28	8.05	8.92
AGAATGAGGTTATACGTAGATCGGGGAAGAAAGT	2.27	2	0.119	1.96	0.366	3.29	1.84	2.15	0.629	1.49
TCTTGTAGATCAACATGAGGTTAAGAAAGATCGA	0.309	1.61	0.535	1.19	0.134	1.62	0.344	1.66	2.62	2.31
ATCTCTAGGTAAAAGTTCAGTAAATCCCGAGGAT	0.994	1.49	1.5	1.29	1.31	4.43	7.76	7.37	6.62	8.13
TCAGACAGGTGAAGGTAACCCAGGTACGCAGTCG	1.04	1.3	0.143	0.546	-0.122	1.45	0.909	2.04	3.53	2.77
GCTAGTTGGTCAGTAATAGGTCACACACCGGTCG	1.19	1.72	1.74	1.77	0.0415	2.79	1.44	2.52	0.756	1.82
AGTCGAAGTTCACTAGGTAACGTAAGATTCAGCT	1.2	1.74	0.29	1.03	-0.107	2.81	3.18	3.43	0.891	2.44
TCTCGGAGGAGACGAAGGTCAGAGCTTTCCAGAG	0.255	0.507	-0.124	0.569	-1.39	1.62	-0.069	1.26	1.84	1.51
